This passage reports Potency and outcome results from PubChem BioAssay (Tox21).

In test [1] the target is Thyrotropin-releasing hormone receptor (Homo sapiens) (UniProt P34981). Kind of test: qHTS assay to identify small molecule agonists of the thyrotropin-releasing hormone receptor (TRHR) signaling pathway (AID 1346891; calls by dose curve;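 also: HEK293 cells expressing TRHR with calcium dye readout; series mostly up to about 58 µM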). Put shortly: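 HEK293/TRHR cells, 1500 per well, 18 h 37 °C; Ca dye 2 h 37 °C; pin-tool compound addition (agonist mode); kinetic fluorescence 3 min, 1 s reads; 15 concentrations, triplicate.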
Sequence of Thyrotropin-releasing hormone receptor (Homo sapiens) (P34981 whole entry, looked up): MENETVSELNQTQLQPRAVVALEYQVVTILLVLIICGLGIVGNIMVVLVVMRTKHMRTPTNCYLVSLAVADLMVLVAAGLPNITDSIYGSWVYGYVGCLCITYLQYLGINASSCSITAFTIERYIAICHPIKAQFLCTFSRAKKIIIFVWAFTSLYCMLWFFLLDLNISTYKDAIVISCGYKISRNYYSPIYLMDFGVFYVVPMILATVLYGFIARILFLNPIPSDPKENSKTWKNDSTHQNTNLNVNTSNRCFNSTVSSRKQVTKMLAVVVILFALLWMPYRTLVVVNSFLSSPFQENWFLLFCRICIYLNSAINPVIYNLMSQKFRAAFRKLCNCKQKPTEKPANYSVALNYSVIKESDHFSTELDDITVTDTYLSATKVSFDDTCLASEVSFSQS
A general note: Quantitative high-throughput screening tests each substance at several concentrations.

A short description of test [2]: Human pregnane X receptor (PXR) small molecule agonists, qHTS cell viability counter screen (AID 1346977). Also: nearly all actives have a fitted effect of over 50% in size. Also: potency is read from the fitted curve at half-maximal effect. Put shortly: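 Fluorescence read-out (CellTiter-Fluor) of viability in PXR-Luc HepG2 cells, multiplexed with the luciferase agonist read. Compounds in DMSO added after 5hr plating; 24hr total exposure at 37C, 5% CO2.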
The nature of test [3]: Caspase-3/7 induction in HepG2 cells by small molecules, qHTS assay (AID 1346978). Also: nearly all actives have a fitted effect of over 15% in size. The essentials: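 Caspase-3/7 induction was measured by Caspase-Glo 3/7 luminescence (30 min, room temperature) after a 17 hr compound exposure of wild-type HepG2 cells seeded at 2,000 per well and pre-incubated 5 hr.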
Test [4] can be described thus: Caspase-3/7 induction in CHO-K1 cells by small molecules, qHTS cell viability counter screen (AID 1346979). Also: nearly all actives have a fitted effect of over 35% in size. Also: potency is read from the fitted curve at half-maximal effect. Put shortly:
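CHO-K1 wt, 1,500 cells/well; 5hr pre-incubation 37C/5% CO2; compound pin transfer (DMSO); 16hr exposure; CellTiter-Fluor added, 1hr, fluorescence read.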

Test [5] is described as follows: Caspase-3/7 induction in CHO-K1 cells by small molecules, qHTS assay (AID 1346980). Also: nearly all actives have a fitted effect of over 15% in size. Put shortly:
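Luminescent Caspase-Glo 3/7 read (30min, room temperature) quantified apoptosis induction. Cells were wild-type CHO-K1, treated with compound for 17hr at 37 C and 5% CO2.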

Test [6] deals with Cytochrome P450 2D6 (Homo sapiens) (UniProt P10635). Kind of test: Cytochrome P450 Family 2 Subfamily D Member 6 (CYP2D6) small molecule antagonists: luciferase reporter qHTS assay (AID 1671196). Also: nearly all actives have a fitted effect of over 50% in size. Also: potency is read from the fitted curve at half-maximal effect. The essentials:
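Enzyme and proluciferin substrate were first combined with test chemical for 10 min at room temperature. Adding NADPH regeneration solution started a 1 h reaction, stopped with luciferin detection reagent and read by luminescence 20 min later.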

Test [7] concerns the target Cytochrome P450 2C19 (Homo sapiens) (UniProt P33261). Kind of test: Cytochrome P450 Family 2 Subfamily C Member 19 (CYP2C19) small molecule antagonists: luciferase reporter qHTS assay (AID 1671197). Also: nearly all actives have a fitted effect of over 65% in size. Also: potency is read from the fitted curve at half-maximal effect. Put shortly: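 Relative luminescence units recorded 20 min after the detection reagent stopped a 1 h, 37C CYP2C19 reaction on proluciferin substrate, which was started by NADPH regeneration following 10 min room-temperature compound preincubation; ketoconazole positive control.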
(In general: In a reporter assay the amount or activity of a reporter protein is the signal.)

In test [8] the target is Cytochrome P450 2C9 (Homo sapiens) (UniProt P11712). Nature of the test: Cytochrome P450 Family 2 Subfamily C Member 9 (CYP2C9) small molecule antagonists: luciferase reporter qHTS assay (AID 1671198). Also: nearly all actives have a fitted effect of over 50% in size. Also: potency is read from the fitted curve at half-maximal effect. The essentials:
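Enzyme-substrate mix preincubated with compound 10 min at room temperature; reaction started with NADPH regeneration solution, 1 h 37C. Luminescent luciferin product read after 20 min detection reagent.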

The target in test [9] is Cytochrome P450 1A2 (Homo sapiens) (UniProt P05177). Nature of the test: Cytochrome P450 Family 1 Subfamily A Member 2 (CYP1A2) small molecule antagonists: luciferase reporter qHTS assay (AID 1671199). Also: nearly all actives have a fitted effect of over 50% in size. Also: potency is read from the fitted curve at half-maximal effect. The essentials: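 Compounds were incubated with CYP1A2 and a luminogenic proluciferin substrate for 10 min at room temperature before the reaction was started with NADPH regeneration solution. After 1 h, detection reagent was added and light output, proportional to CYP activity, was recorded.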
Sequence of Cytochrome P450 1A2 (Homo sapiens) (P05177 whole entry, looked up): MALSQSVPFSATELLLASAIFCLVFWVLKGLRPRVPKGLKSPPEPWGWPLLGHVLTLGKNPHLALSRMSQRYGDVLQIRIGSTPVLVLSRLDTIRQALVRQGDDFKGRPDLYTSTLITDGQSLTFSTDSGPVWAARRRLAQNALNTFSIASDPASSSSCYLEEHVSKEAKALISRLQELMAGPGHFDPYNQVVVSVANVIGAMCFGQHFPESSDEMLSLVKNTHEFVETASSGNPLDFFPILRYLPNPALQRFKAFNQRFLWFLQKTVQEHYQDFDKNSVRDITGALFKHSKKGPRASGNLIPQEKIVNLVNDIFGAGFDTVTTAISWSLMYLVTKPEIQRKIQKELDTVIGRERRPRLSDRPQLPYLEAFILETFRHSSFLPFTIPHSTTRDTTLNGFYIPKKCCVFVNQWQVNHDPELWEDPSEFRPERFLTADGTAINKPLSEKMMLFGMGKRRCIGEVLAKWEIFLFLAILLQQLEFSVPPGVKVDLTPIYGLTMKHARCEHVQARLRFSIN

Test [10] deals with Voltage-gated inwardly rectifying potassium channel KCNH2 (Homo sapiens) (UniProt Q12809). Nature of the test: Human Ether-a-go-go-Related Gene (hERG) channel small molecule antagonists: fluorescence cell-based qHTS assay (AID 1671200). Also: nearly all actives have a fitted effect of over 50% in size. Also: potency is read from the fitted curve at half-maximal effect. The essentials:
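Read-out: thallium influx as a surrogate for potassium, tracked as fluorescence (480 nm ex/540 nm em) every second for 2 min after Stimulus Buffer addition in dye-loaded hERG-U2OS cells.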
(In general: hERG is a cardiac potassium channel; its block is linked to QT prolongation.)

For test [11], the target named is Cytochrome P450 3A4 (Homo sapiens) (UniProt P08684). Nature of the test: Cytochrome P450 Family 3 Subfamily A Member 4 (CYP3A4) small molecule antagonists: luciferase reporter qHTS assay (AID 1671201). Also: nearly all actives have a fitted effect of over 50% in size. Also: potency is read from the fitted curve at half-maximal effect. Put shortly: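 Luminescent readout (RLU) proportional to CYP3A4 activity, from luciferin generated off a proluciferin substrate. Enzyme–substrate mix plus compound 10 min at room temp, NADPH regeneration 1 h, detection reagent 20 min.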
Sequence of Cytochrome P450 3A4 (Homo sapiens) (P08684 whole entry, looked up): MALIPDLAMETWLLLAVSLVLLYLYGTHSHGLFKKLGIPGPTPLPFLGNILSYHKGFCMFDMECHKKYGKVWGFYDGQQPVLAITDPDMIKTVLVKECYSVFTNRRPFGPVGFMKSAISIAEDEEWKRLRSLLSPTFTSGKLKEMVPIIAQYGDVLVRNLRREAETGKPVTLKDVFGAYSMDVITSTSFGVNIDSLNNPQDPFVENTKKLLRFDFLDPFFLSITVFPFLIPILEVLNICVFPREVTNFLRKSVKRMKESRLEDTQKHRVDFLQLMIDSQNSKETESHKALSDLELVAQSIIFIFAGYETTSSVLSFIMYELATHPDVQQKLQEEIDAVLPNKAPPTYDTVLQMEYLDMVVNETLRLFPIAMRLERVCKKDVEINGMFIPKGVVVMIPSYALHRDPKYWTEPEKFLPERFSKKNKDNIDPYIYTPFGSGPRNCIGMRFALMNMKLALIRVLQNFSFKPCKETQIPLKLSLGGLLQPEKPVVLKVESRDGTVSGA

The target in test [12] is Nuclear receptor subfamily 1 group I member 2 (Homo sapiens) (UniProt O75469). Kind of test: Human pregnane X receptor (PXR) small molecule agonists, qHTS assay (AID 1346982). Also: nearly all actives have a fitted effect of over 35% in size. Also: potency is read from the fitted curve at half-maximal effect. The essentials: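 Cells: HepG2 stably carrying PXR-Luc. Medium held 5% charcoal-stripped FBS. Compounds in DMSO added after 5 hr plating, incubated 24 hr, then luminescence quantified with ONE-Glo.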
Sequence of Nuclear receptor subfamily 1 group I member 2 (Homo sapiens) (O75469 whole entry, looked up): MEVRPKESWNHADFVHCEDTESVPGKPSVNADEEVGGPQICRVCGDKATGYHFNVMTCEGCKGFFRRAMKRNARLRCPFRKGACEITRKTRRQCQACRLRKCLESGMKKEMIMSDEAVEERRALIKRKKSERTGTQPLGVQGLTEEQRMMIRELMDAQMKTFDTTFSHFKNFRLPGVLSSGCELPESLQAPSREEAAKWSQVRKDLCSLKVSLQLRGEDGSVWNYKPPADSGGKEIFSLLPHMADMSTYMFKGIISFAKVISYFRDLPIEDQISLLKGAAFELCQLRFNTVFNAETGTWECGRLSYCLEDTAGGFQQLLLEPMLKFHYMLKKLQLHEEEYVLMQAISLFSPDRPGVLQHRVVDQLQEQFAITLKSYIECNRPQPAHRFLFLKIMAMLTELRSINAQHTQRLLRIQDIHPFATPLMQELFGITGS

A short description of test [13]: Caspase-3/7 induction in HepG2 cells by small molecules, qHTS cell viability counter screen (AID 1346981). Also: series mostly up to about 92 µM; nearly all actives have a fitted effect of over 30% in size. Put shortly:
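Cell viability is measured as a cytotoxicity counter screen alongside the Caspase-Glo 3/7 readout in identical wells. Wild-type HepG2 cells are treated with test compounds for 16 hr at 37 C before CellTiter-Fluor addition and a 1-hr incubation.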

Values without a mark were called inactive. Inconclusive results are not listed. Calls of active or inactive are those of the source. Unless noted, calls follow the shape of the dose curve; as a rule, active = well fitted curve in the direction sought with a large enough effect in the repeat runs; inconclusive = weak or mixed curves; inactive = no such curve, though single readings can be large; an effect the other way counts as inactive or inconclusive.

Sequence of Cytochrome P450 2D6 (Homo sapiens) (P10635 whole entry, looked up): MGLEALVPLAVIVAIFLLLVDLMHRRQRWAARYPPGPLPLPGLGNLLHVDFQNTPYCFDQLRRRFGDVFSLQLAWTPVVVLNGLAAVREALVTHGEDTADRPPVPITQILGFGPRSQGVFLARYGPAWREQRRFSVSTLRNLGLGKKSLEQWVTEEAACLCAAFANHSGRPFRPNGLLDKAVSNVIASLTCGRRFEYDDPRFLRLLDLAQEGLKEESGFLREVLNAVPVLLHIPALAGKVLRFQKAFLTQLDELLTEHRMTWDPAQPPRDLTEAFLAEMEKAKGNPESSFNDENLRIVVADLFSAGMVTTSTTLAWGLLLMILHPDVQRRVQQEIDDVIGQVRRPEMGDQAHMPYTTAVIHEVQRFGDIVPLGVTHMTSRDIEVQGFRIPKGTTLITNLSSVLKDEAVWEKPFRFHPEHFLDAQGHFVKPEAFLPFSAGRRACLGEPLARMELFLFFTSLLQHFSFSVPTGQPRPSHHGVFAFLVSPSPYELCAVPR
Sequence of Cytochrome P450 2C19 (Homo sapiens) (P33261 whole entry, looked up): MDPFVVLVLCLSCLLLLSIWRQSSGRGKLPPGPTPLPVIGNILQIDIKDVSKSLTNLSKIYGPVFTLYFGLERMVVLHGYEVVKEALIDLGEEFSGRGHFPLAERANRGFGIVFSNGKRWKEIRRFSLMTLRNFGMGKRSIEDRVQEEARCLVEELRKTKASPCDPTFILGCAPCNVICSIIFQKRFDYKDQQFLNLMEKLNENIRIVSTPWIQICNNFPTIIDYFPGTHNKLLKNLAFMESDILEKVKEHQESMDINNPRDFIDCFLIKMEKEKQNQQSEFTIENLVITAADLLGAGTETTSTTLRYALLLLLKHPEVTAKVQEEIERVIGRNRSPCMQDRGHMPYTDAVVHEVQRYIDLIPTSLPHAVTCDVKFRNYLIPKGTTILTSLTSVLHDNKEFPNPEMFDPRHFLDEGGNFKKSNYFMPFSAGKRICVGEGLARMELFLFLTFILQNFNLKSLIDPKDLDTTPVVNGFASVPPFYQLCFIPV
Sequence of Voltage-gated inwardly rectifying potassium channel KCNH2 (Homo sapiens) (Q12809 whole entry, looked up): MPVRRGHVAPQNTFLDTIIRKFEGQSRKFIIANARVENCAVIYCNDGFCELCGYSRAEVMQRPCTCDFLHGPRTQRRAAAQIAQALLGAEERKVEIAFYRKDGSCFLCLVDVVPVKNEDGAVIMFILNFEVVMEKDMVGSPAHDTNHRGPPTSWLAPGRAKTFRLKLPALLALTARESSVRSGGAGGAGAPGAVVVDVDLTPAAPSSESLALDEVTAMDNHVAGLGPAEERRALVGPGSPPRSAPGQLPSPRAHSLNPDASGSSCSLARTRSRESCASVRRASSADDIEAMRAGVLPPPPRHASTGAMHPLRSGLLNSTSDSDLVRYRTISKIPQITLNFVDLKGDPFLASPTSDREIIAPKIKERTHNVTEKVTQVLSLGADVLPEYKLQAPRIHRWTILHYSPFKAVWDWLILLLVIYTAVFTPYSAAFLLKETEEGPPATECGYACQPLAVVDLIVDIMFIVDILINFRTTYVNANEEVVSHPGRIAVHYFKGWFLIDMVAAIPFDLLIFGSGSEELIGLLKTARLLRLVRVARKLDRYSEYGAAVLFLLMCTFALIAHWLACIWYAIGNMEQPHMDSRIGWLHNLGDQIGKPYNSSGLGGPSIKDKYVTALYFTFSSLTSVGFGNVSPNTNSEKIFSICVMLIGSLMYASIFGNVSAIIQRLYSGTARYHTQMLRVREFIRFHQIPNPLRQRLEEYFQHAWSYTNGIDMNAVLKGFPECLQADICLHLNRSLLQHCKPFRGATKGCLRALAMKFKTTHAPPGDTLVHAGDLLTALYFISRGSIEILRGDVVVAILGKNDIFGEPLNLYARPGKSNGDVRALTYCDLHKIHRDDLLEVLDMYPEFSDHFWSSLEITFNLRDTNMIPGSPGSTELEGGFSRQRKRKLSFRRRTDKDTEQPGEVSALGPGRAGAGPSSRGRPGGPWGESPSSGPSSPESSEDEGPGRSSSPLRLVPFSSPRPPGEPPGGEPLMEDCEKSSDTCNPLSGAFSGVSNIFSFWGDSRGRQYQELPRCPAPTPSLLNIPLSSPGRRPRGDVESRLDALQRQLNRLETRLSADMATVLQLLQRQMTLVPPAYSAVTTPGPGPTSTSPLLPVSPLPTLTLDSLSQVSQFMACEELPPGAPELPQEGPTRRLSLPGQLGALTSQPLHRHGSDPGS
Sequence of Cytochrome P450 2C9 (Homo sapiens) (P11712 whole entry, looked up): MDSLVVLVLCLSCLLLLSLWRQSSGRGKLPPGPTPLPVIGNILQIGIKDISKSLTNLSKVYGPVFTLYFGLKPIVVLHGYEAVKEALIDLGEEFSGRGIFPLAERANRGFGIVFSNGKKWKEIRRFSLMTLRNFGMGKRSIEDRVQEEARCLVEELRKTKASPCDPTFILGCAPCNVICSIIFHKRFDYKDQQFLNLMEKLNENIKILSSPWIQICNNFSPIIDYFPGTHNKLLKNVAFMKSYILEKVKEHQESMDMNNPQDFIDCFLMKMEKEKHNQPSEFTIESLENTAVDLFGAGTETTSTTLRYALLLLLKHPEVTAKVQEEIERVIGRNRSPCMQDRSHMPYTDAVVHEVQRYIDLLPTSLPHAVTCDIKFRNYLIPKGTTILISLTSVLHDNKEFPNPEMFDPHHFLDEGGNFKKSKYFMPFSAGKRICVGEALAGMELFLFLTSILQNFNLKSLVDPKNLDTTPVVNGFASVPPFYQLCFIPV

For the molecule `CCOC(=O)CC(=O)C(=O)OCC`, the Potency entry in test [1], in test [2], in test [3], in [4] and in test [6] was “inactive” in each case. Besides, the molecule was called inactive in test [5]. Further, the Potency in test [7] is 35.6 µM (active); in test [8] it was 39.9 µM (active); in [9], 31.7 µM (active); in test [10] it was 49 µM (active); in [11] it was 71 µM (active).

As for `CCOC(=O)[C@@H](C)Oc1ccc(Oc2nc3ccc(Cl)cc3o2)cc1`, the Potency entry in [1], in test [2], in test [3], in test [4] and in test [11] was “inactive” in each case. In [5], the outcome was inactive. Moreover, the Potency in test [12] is 61.1 µM (active); in test [6] it was 31.7 µM (active); in [7], 79.6 µM (active); in test [8], 35.6 µM (active); in test [10] it was 19.5 µM (active).

As for `CCOC(=O)c1ccccc1OC`, the Potency entry in test [1], in test [2], in test [3], in [4], in [12] and in [6] was “inactive” each time. The Potency entry in [8], in [10] and in test [11] was “inactive” each time. Further, the outcome in test [5] was inactive. Also, the Potency in test [7] is 79.6 µM (active); in [9], 35.6 µM (active).

As for `Cc1occc1C(=O)Nc1ccc(C(=O)N2CCC(F)(F)/C(=C\C(=O)N3CCC(N4CCCCC4)CC3)c3ccccc32)cc1`, the Potency entry in [1], in test [3], in test [4] and in test [7] was “inactive” each time. Also, the Potency is 17 µM (active) in [2]; 19.1 µM (active) in test [12]; 2.79 µM (active) in test [6]; 9.9 µM (active) in test [9]; 6.09 µM (active) in test [10]; 0.394 µM (active) in [11]. Also, the molecule was classed as inactive in test [5].

As to `CCCCCCOC(=O)CCCCCCCC(=O)OCCCCCC`, the Potency entry in test [1], in [2], in [3], in test [4], in test [12] and in [6] was “inactive” each time. For the same molecule, the Potency entry in [8], in test [10] and in test [11] was “inactive” throughout. Also, the call in [5] was inactive.

For the molecule `C=CC(C)(O)CCCC(C)CCCC(C)CCCC(C)C` (centres undefined), the Potency result in test [1], in test [2], in [3], in test [4], in test [13] and in test [7] was “inactive” each time. The Potency entry in [10] and in [11] was “inactive” throughout. Moreover, in [5], the outcome was inactive. Besides, the Potency in test [12] is 24.2 µM (active); in [9], 35.4 µM (active).

For the molecule `NC(=O)Nc1ccc(Cl)c(Cl)c1`, the Potency entry in [1], in [2], in [3], in [4] and in test [10] was “inactive” throughout. The call in [5] was inactive. Besides, the results for the Potency in test [12] and in test [9] were 48.4 µM (active) and 8.91 µM (active), respectively.

Take `Cc1nccn1-c1ccc(Sc2cccc(C3(C(N)=O)CCOCC3)c2)cc1`: the Potency result in [1] and in [3] was “inactive” in each case. Moreover, the Potency in test [2] was 8.63 µM (active); in test [4], 7.7 µM (active); in [12], 13.7 µM (active); in test [6], 35.6 µM (active); in test [7], 20 µM (active); in test [8], 5.64 µM (active). The Potency in test [11] was 7.96 µM (active). Moreover, the call in test [5] was inactive.

As for `COc1ccc(CCC(=O)c2c(O)cc(O[C@@H]3O[C@H](CO)[C@@H](O)[C@H](O)[C@H]3O[C@@H]3O[C@@H](C)[C@H](O)[C@@H](O)[C@H]3O)cc2O)cc1O`, the Potency entry in [1], in [2], in [3], in [4], in test [12] and in [6] was “inactive” in each case. Moreover, the Potency entry in test [7] and in [10] was “inactive” in each case. Also, in [5], the molecule was classed as inactive. In addition, the Potency in [8] was 25.3 µM (active).

In the case of `C[Si]1(C)O[Si](C)(C)O[Si](C)(C)O1`, the Potency result in test [1], in test [2], in test [3], in [4], in test [12] and in test [6] was “inactive” throughout. In addition, the Potency result in test [8], in test [9] and in [10] was “inactive” in each case. In [5], the outcome was inactive.
